Results published in PubChem BioAssay AID588391 (Broad Institute, 2011).
Hit rate of the full screen: of about 350,000 compounds, about 180 (0.051%) were called active. The sample holds actives, similar compounds and a random draw of the others, so the mix is not that of the screen.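 Rule for the calls: active = mean inhibition across replicates of 30% or more, whatever share of single replicates reach that level; inconclusive = mean inhibition below 30% while every single replicate reaches 30%; inactive = the rest.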

What follows are compounds tested against Protein disulfide-isomerase (Homo sapiens) (UniProt P07237) (assay: blockers of PDI-driven insulin aggregation – biochemical, turbidity, single point, plate reader, primary screen (AID 588391;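 note: absorbance from insulin aggregation driven by PDI reduction with DTT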)). Conditions: A650, 90 min, at 10 µM, stronger effect = higher value.
Chain of Protein disulfide-isomerase (Homo sapiens) (P07237 whole entry, looked up): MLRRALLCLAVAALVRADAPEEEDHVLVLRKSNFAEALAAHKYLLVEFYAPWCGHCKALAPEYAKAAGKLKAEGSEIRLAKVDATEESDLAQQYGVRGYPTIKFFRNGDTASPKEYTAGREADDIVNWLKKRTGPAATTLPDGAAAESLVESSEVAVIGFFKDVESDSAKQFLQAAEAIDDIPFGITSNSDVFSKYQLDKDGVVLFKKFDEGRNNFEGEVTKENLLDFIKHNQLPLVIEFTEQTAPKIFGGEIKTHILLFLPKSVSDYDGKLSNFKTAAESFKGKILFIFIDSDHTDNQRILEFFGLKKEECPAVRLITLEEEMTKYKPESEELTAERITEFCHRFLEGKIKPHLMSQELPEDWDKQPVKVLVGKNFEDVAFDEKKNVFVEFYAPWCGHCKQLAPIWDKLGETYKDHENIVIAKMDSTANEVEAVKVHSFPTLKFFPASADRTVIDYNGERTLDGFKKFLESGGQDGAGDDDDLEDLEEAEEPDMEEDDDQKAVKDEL

Structure (SMILES) | inhibition
O=C(/C=C/c1ccc(Cl)cc1)N1CCN(c2ccccc2[N+](=O)[O-])CC1 | -3.05% (inactive)
CCN(CC)c1ncnc2c1ncn2[C@H]1CN(Cc2cccs2)C[C@@H](CO)O1 | 5.5% (inactive)
CC1(C(=O)NS(=O)(=O)c2cccc(OC(F)F)c2)CCN1C(=O)C1CC1 (stereo unspecified) | -4.8% (inactive)
Cc1cccnc1C(NC(=O)C1CCN(Cc2ccc(Cl)c(Cl)c2)CC1)c1ccc(Cl)cc1 (stereo unspecified) | -20.8% (inactive)
CCOC(=O)c1c(-c2ccccc2)oc2cc(Br)c(O)cc12 | 36.3% (active)
CC(C)(C)c1ccc(S(=O)(=O)NC(=O)C2(C)CCN2C(=O)CC2CC2)cc1 (stereo unspecified) | 4.79% (inactive)
COCCNC(=O)C1(C)CCCN(Cc2cccc(F)c2)C1 (stereo unspecified) | 1.38% (inactive)
Cc1cccc(-c2cnc(C(O)c3cc(C)cc(C)c3)[nH]2)c1 (stereo unspecified) | 8.93% (inactive)
COc1ccc(-c2ccc(C(=O)NCCN3CCOCC3)c3occc23)c(C)c1 | 0.104% (inactive)
COc1cccc(CNc2nc3cc(-c4csc5ccccc45)sc3c(=O)n2C)c1 | -2.68% (inactive)
CCc1nc2c(OCc3ccc(C(F)(F)F)cc3)cccn2c1N(C)C(=O)CC(C)C | -3.58% (inactive)
COc1ccc(-c2csc(C(O)c3cccc(Cl)c3)n2)cn1 (stereo unspecified) | 8.11% (inactive)
CNc1cncc(-c2ccc(NS(C)(=O)=O)cc2)n1 | -0.527% (inactive)
CC(C)Nc1nc(NCCOc2ccccc2Cl)c2sccc2n1 | 0.492% (inactive)
O=C(CCc1n[nH]c(=O)[nH]c1=O)N/N=C/c1ccc(Br)o1 | 2.19% (inactive)
Cc1ccccc1-c1csc(C(O)c2cccc(Cl)c2)n1 (stereo unspecified) | 4.37% (inactive)
CC1(C(=O)NS(=O)(=O)c2cccc(F)c2)CCN1C(=O)Cc1cc(F)ccc1F (stereo unspecified) | 9.62% (inactive)
CCCCN(C=O)c1c(CC)nc2c(OCCC3CCCCC3)cccn12 | -6.94% (inactive)
CCOCCC(=O)Nc1ccc2c(c1)c(=O)n(C)n2-c1ccc2ccccc2c1 | -6.74% (inactive)
OC(c1cc(Cl)cc(Cl)c1)c1ncc(-c2ccccc2C(F)(F)F)[nH]1 (stereo unspecified) | -0.656% (inactive)
COc1ccc(C(C)(NC(C)=O)c2nc(-c3ccc(S(C)(=O)=O)cc3)cs2)cc1 (stereo unspecified) | 4.43% (inactive)
OC[C@@H]1CN(Cc2ccc(-c3ccccc3)cc2)C[C@H](n2cnc3c(NC4CCCC4)ncnc32)O1 | -2.96% (inactive)

Structure (SMILES) | inhibition
CC1(Oc2ccc(Cl)cc2)CCN(Cc2csc3ccccc23)C1 (stereo unspecified) | -0.538% (inactive)
COc1ccc(-c2cc(NC(C)=O)c3ncc(-c4cc(OC)c(OC)c(OC)c4)n3c2)cn1 | -21.1% (inactive)
CCNC(=O)C1(C)CCN(C(=O)c2ccccc2)C1 (stereo unspecified) | -56.1% (inactive)
Cc1nc2c(OCc3ccc(Cl)cc3)cccn2c1N(C)Cc1cccs1 | -1.78% (inactive)
CCCNC(=O)C1(C)CCCN(Cc2c(C)nn(-c3ccccc3)c2C)C1 (stereo unspecified) | 1.08% (inactive)
CCCOc1ccc(F)cc1-c1cc(C(=O)NCc2ccc(F)cc2)[nH]n1 | -0.369% (inactive)
COc1cccc(-c2cnc(C(O)c3ccccc3OC)[nH]2)c1 (stereo unspecified) | 10.9% (inactive)
COc1ccc(Br)c(Cn2c(C)c(C(=O)NCc3cccs3)sc2=O)c1 | 6.08% (inactive)
Cc1ccc(Sc2ccc(NC(=O)c3ccc(F)cc3)cc2C#N)cc1 | 1.62% (inactive)
COc1cccc(-c2ccc3c(c2)N(Cc2ccccc2OC)C(=O)C(C)S3)c1 (stereo unspecified) | 0.226% (inactive)
CC=CCn1c(SCCCc2ccccc2)nc2c1c(=O)[nH]c(=O)n2C | 8.5% (inactive)
O=C(O)c1ccccc1-c1cccc2nncn12 | 9.27% (inactive)
O=C(CSc1nc2cccc(F)c2c(=O)n1-c1ccccc1)Nc1ccc2c(c1)CCC2 | -4.77% (inactive)
Cc1cccn2c(CNCC(C)Oc3cccnc3)c(C(=O)N3CCOCC3)nc12 (stereo unspecified) | 3.93% (inactive)
CC(=O)Nc1cccc(-c2cc(NC=O)c3ncc(-c4ccc(F)c(Cl)c4)n3c2)c1 | -0.607% (inactive)
CNc1cnc(-c2cc(OC)c(OC)c(OC)c2)cn1 | -1.94% (inactive)
CCOC(=O)c1c(CN(C)C)n(-c2ccccc2)c2cc(Br)c(O)cc12 | 39.9% (active)
CCOC(=O)c1c(-c2ccccc2)oc2cc(Br)c(O)c(C=O)c12 | 6.15% (inactive)
CN1CCN(C(=O)c2ccc(-c3cc4nc(NCc5cccnc5)n(C)c(=O)c4s3)cc2)CC1 | 16.2% (inactive)
Cc1nc2c(OCc3cccc(Cl)c3)cccn2c1N(C)CC1CC1 | 4.97% (inactive)
CSc1ccc(CNC(=O)C2(C)CCCN2C)cc1 (stereo unspecified) | -9.77% (inactive)
CC(=O)Nc1ccc(-c2ccnc3c2CC(C(=O)NC(C)C)O3)cc1 (stereo unspecified) | -7.94% (inactive)

Structure (SMILES) | inhibition
O=CNc1cc(-c2ccc(C(=O)N3CCOCC3)cc2)cn2c(-c3ccc(F)cc3)cnc12 | -18.3% (inactive)
CC(=O)Nc1cccc(-c2cc3nc(NCc4cccnc4)n(C)c(=O)c3s2)c1 | -1.23% (inactive)
CC1(Oc2ccccc2-c2ccno2)CCN(Cc2ccc(-c3ccccc3)o2)C1 (stereo unspecified) | 15.2% (inactive)
COc1ccc(-c2coc3c(C(=O)NC(C)C)cccc23)c(C)c1 | -1.08% (inactive)
CC1(C(=O)NS(=O)(=O)c2cccc(OC(F)F)c2)CCN1C(=O)COc1ccc(Cl)cc1 (stereo unspecified) | -2.12% (inactive)
CCOc1cc(N2CCOCC2)c(OCC)cc1NC(=O)COC(=O)[C@H](Cc1c[nH]c2ccccc12)NC(C)=O | 44.5% (active)
COc1cccc(C(O)c2ncc(-c3ccc4ccccc4c3)[nH]2)c1 (stereo unspecified) | 7.38% (inactive)
COc1ccc2[nH]c3c(C)c4cc[n+](C)cc4c(C)c3c2c1 | 46.3% (active)
COc1ccc(CNC(=O)c2ccc(-c3cccnc3)c3ccoc23)cc1OC | -14.5% (inactive)
Cc1cc(C)n2nc(CNS(=O)(=O)c3c(F)c(F)c(F)c(F)c3F)nc2n1 | 127% (active)
COc1ccc(NC(=O)C2(C)Cc3c(-c4cccc(NC(C)=O)c4)ccnc3O2)cc1OC (stereo unspecified) | -9.6% (inactive)
CCCS(=O)(=O)NC(=O)C1(C)CCN(C(=O)c2sccc2C)C1 (stereo unspecified) | 4.32% (inactive)
CCc1nc2ccc(C(=O)Nc3cccc(OC)c3)cn2c1N(CCC(C)C)CCN(C)C | 7.59% (inactive)
COc1ccc(-c2cc(NC=O)c3ncc(-c4cc(OC)c(OC)c(OC)c4)n3c2)c(OC)c1 | 2.23% (inactive)
CCCNC(=O)c1cc(C2CCCCN2S(=O)(=O)c2ccc(C#N)cc2)on1 (stereo unspecified) | 9% (inactive)
Cc1ccc(-c2cnc(C(O)c3cc(Cl)cc(Cl)c3)[nH]2)cc1 (stereo unspecified) | -2.73% (inactive)
CC(C)(C(=O)N1CCC1(C)C(=O)NS(=O)(=O)c1ccc(Br)cc1)c1ccccc1 (stereo unspecified) | -3.96% (inactive)
COc1ccc(S(=O)(=O)NC(=O)C2(C)CCN2C(=O)c2ccccc2CCc2ccccc2)cc1 (stereo unspecified) | -21.5% (inactive)
CC1(C(=O)NCc2ccc3c(c2)OCO3)CCN1C(=O)Cc1cccs1 (stereo unspecified) | -7.14% (inactive)
Cc1nc2c(OCC(=O)C(C)(C)C)cccn2c1N(C)Cc1cccs1 | -1.4% (inactive)
CCCc1ccc(C(O)c2ncc(-c3cccc(OC)c3)[nH]2)cc1 (stereo unspecified) | -4.13% (inactive)
COc1ccc(-c2ccc(C(=O)NC(C)C)c3occc23)c(C)c1 | -1.92% (inactive)
